Compound activity from PubChem BioAssay.
FID counter – fluorescent intercalator displacement, NS3 helicase counter-screen | DNA fluorescent intercalator displacement, fluorescence | 0.17% of 290,000 active | inhibition, % at 7.9 µM | AID 1845; in the data active = inhibition above about 37%;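 also: 0% = vehicle and 100% = reference compound; higher means more ethidium bromide displaced from hairpin DNA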
Rce1 inh – yeast Ras-converting enzyme inhibition; yeast membranes, quenched prenylated peptide cleavage fluorescence; Q03530; calls only; 0.27% of 290,000 active;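 active = fall in fluorescence gain of 50% or more versus controls, with final raw signal at or below 3038400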;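 also: plate controls were neutral control wells for no effect and wells lacking membranes for full effect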
Target sequence (Q03530 whole entry, looked up): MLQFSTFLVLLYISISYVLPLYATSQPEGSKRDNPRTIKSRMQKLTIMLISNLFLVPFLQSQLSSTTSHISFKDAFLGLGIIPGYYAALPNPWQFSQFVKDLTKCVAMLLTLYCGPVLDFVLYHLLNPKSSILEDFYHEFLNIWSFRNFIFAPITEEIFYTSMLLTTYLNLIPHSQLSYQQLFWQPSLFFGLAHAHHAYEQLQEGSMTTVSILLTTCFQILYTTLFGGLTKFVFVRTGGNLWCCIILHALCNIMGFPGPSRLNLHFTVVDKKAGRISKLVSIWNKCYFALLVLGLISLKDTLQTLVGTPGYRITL
PfM18AAP inh-1 – PfM18AAP enzyme inhibition | inhibition, % at 7.35 µM | AID 1822 | recombinant PfM18AAP, H-Glu-NHMec fluorogenic cleavage | 1.2% of 290,000 active;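 active = inhibition above the campaign mean inhibition over all tested compounds plus 3 SD, cut at about 28% in these data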;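 also: 0% = plate median of test compound wells and 100% = 2 mM ZnCl2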
Kir21 inh – Kir2.1 (mouse) channel inhibition. 0.85% of 310,000 active. B-score at 10 µM. HEK293-Kir2.1, FluxOR thallium flux fluorescence; hits give low values;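 active = fluorescence ratio B-score at or below minus 3 SD of library scores, with starting-brightness B-score within 2 SD, cut at about -4.2 in these data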;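 also: channel flux triggered by added potassium and thallium sulfate stimulus; B-score of peak minus minimum fluorescence over baseline after thallium stimulus; more negative B-score means stronger Kir2.1 block with less thallium influx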
PfM18AAP inh-2 – PfM18AAP inhibition, confirmation; shares compounds with PfM18AAP inh-1; recombinant PfM18AAP, H-Glu-NHMec fluorogenic cleavage; inhibition, % at 7.35 µM; 28% of 2,400 active;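 active = mean inhibition over replicate wells above the hit cutoff set for the earlier primary screen, cut at about 29% in these data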;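 also: 0% = median of test compound wells and 100% = 2 mM ZnCl2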
CTSL1 counter – Cathepsin L (human) inhibition, confirmation; purified cathepsin L1, Z-Leu-Arg-MCA fluorescence; inhibition, % at 5.96 µM; shares compounds with PfM18AAP inh-1; 2,400 tested, under 10 active;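 active = average inhibition across replicates above the hit cutoff set in the earlier primary screen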;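 also: 0% = median of test compound wells and 100% = Z-Phe-Ala-diazomethylketone 1 µM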
Target sequence (P07711 whole entry, looked up): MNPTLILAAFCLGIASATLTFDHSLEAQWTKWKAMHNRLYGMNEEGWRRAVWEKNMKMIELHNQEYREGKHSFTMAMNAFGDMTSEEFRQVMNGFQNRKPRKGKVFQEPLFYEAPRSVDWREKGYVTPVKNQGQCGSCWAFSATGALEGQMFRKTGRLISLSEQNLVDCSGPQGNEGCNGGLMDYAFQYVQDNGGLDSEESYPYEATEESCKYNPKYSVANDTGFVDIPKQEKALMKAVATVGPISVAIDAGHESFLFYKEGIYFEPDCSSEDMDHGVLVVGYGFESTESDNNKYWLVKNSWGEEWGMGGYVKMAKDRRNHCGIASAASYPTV
* marks the source's active call; other numbers are inactive results; i = inactive; . = not tested or not shown. A selection: hits, their analogues and other compounds. The true share with any hit is near 2.3%.

SMILES	FID counter	Rce1 inh	PfM18AAP inh-1	Kir21 inh	PfM18AAP inh-2	CTSL1 counter
Cc1ccc(C(=O)C(NC(=O)c2ccco2)Nc2sc3c(c2C(N)=O)CCCC3)cc1 (configuration not stated)	-17	i	40*	0.06	-27	-8
Clc1nccnc1N/N=C/c1ccc(Br)cc1	-12	i	9	2.2	.	.
COc1ccc(CCNC(=O)c2ccc3c(c2)NC(=O)CS3)cc1OC	-26	i	-2	-1.7	.	.
Cc1nc(N/N=C/c2ccc(O)cc2O)cc(N2CCOCC2)n1	-9	i	49*	0.27	34*	1
O=C(Nc1ncn[nH]1)c1ccc([N+](=O)[O-])cc1[N+](=O)[O-]	1	i	44*	1.6	34*	1
COc1ccc(Cl)cc1NC(=O)Cn1c(NCCO)nc2ccccc21	1	i	-1	-0.01	.	.
COc1ccc(/C=N/Nc2ncnc(Cl)c2N)cc1OC	-2	i	35*	1	-45	2
CCOc1ccc(C(=O)OC(C)CN2CCN(C)CC2)cc1 (configuration not stated)	8	i	-5	-0.49	.	.
O=C(c1coc2ccc(O)c(CN3CCOCC3)c12)C1CC1	3	i	11	0	.	.
CC(C)NC(=O)NC(=O)CN1c2cccc3cccc(c23)S1(=O)=O	-18	i	0	0.99	.	.
Cc1ccc(NC(=O)c2ccccc2)cc1	-1	i	1	0.1	.	.
CC(=O)N1CCC(C(=O)NCCOc2ccc(C)cc2)CC1	-16	i	3	-0.72	.	.
COc1ccc(-n2nnnc2SCC(=O)c2ccc(O)c(O)c2)cc1	-5	i	35*	2	30*	-4
Cc1[nH]n(-c2ccc(F)cc2)c(=O)c1/C=N/c1sc2c(c1C#N)CCCC2	-1	i	34*	-0.01	-56	3
Cc1cc(C)nc(SCC(=O)c2ccc(O)c(O)c2)n1	-15	i	50*	0.49	28	7
Fc1cccc(C2NC(=S)NC3=C2N2CCC3CC2)c1 (configuration not stated)	-1	i	10	-0.24	.	.
Cc1ccc(S(=O)(=O)N2CCCCC2CCNC(=O)C(=O)NCc2ccccc2)cc1 (configuration not stated)	.	i	.	2.1	.	.
Cn1c(=O)[nH]c(=O)c2c1[nH]c(=S)n2CCCc1ccccc1	-22	i	58*	-0.07	41*	2
Oc1ccccc1/C=N/Nc1cc(N2CCCC2)nc(N2CCCC2)n1	-7	i	9	-1.1	.	.
CC[n+]1c(/C=C(\C)SC)sc2ccccc21	-9	i	44*	1.8	-25	4
NC(=S)N/N=C/c1coc2ccc(O)cc2c1=O	0	i	69*	-1.2	42*	6
O=C(CO)N/N=C/c1cccc(Cl)c1Cl	2	i	-1	-1.1	.	.
Cc1ccc2nc3c(cc(C(=O)NCc4ccco4)c(=N)n3C3CCCC3)c(=O)n2c1	-17	.	38*	-2.1	-30	3
CCc1nnc(N/N=C/c2ccccc2Cl)n1N	5	i	39*	-0.43	-53	0
O=C(COC(=O)c1ccc[nH]c1=O)NC1CCCc2ccccc21 (configuration not stated)	-20	i	-8	-0.2	.	.
SMILES	FID counter	Rce1 inh	PfM18AAP inh-1	Kir21 inh	PfM18AAP inh-2	CTSL1 counter
Cc1c(C)n(Cc2ccccc2)c2ncnc(NN)c12	-20	i	34*	0.35	-3	-10
CSc1cccc(N/C(=N/S(=O)(=O)c2ccccc2)NN)c1	-19	i	38*	-0.58	0	1
S=C(NCCc1ccccc1)Nc1ccccn1	-7	i	25	1.6	.	.
BrC(=C\c1ccccc1)/C=N/n1cnnc1	1	i	68*	-0.12	61*	4
CSc1ccc(C(=S)N2CCN(Cc3ccccc3)CC2)cc1	-1	i	41*	0.14	10	3
Cc1ccc(C)c(Nc2nc(-c3ccncc3)nc3ccccc23)c1	-32	i	2	-1.3	.	.
O=C1c2ccccc2NC(c2ccc(O)c(O)c2)N1c1ccccc1Cl (configuration not stated)	-5	i	57*	0.56	56*	-2
CCNC(=O)c1cc2c(=O)n3cccc(C)c3nc2n(CCc2ccccc2)c1=N	-3	i	3	0.01	.	.
C=CCn1c(Cc2ccccc2)n[nH]c1=S	-3	i	34*	-0.65	-5	-1
O=C(CSc1nc2ccccc2s1)NNC(=O)Nc1ccc(Cl)c(Cl)c1	8	i	52*	-0.66	-22	3
O=C(Nc1ccc(F)c(Cl)c1)Nn1cnnc1	-11	i	76*	-0.52	60*	-1
Cc1ccc2nc3c(c(N)c2c1)CCN3c1ccccc1	15	i	13	-1.8	.	.
CCN1C(=O)/C(=C\c2ccc3c(c2)OCO3)C(C(=O)OC)=C1C	-1	i	0	3.1	.	.
O=C(NNc1nc2ccccc2s1)Nc1ccc(Cl)c(Cl)c1	1	i	60*	2	49*	-4
CCn1c(=O)c2sccc2n2c(CCCC(=O)NCc3cccnc3)nnc12	-7	i	-2	-1.2	.	.
N#C/C(=C\c1ccc(-c2ccccc2)o1)C(=O)Nn1cnnc1	-24	i	63*	2	54*	6
COc1cccc(/C=N/Nc2nnc(C)n2N)c1OCc1ccccc1Cl	2	i	41*	0.02	-31	2
CN(CCO)S(=O)(=O)c1ccc2c(c1)C(=NN)c1cc(S(=O)(=O)N(C)CCO)ccc1-2	-11	i	5	0.02	.	.
O=C(Nc1ccccc1)Nc1cc(Cl)cc(Cl)c1	12	i	-5	0.34	.	.
CN(C)C(=O)c1cc(C(=O)c2ccc(F)cc2Cl)c[nH]1	-5	i	-4	0.1	.	.
Cc1c(CCC(=O)O)c(=O)oc2cc(OCc3ccccc3Br)ccc12	-23	i	-2	-0.36	.	.
O=C1Nc2cc(C(F)(F)F)ccc2N2CCCCC12 (configuration not stated)	-3	i	1	1.6	.	.
COCCCNCCOc1ccccc1-c1ccccc1	14	i	-3	-2.3	.	.
CN(C)CCCNC(=S)N(CCCN(C)C)Cc1cc2cc3c(cc2[nH]c1=O)OCO3	17	i	0	0.38	.	.
COc1ccccc1-n1c(C)c(C(=O)O)c2cc(OC)c3ccccc3c21	-28	i	4	0.37	.	.
Cc1coc2c1C(=O)C(=O)c1c-2ccc2c1CCCC2(C)C	-9	i	5	-1.3	.	.
O=C(NCc1ccco1)c1cc2cc(Br)ccc2o1	-8	i	33*	-1.4	-13	-3
CCOC(=O)COc1ccc(C(c2c(C)[nH][nH]c2=O)c2c(C)[nH][nH]c2=O)cc1	-12	i	34*	-0.96	-3	0
O=c1[nH]c(=S)[nH]c2c1CN(Cc1ccc(F)cc1)CC2	-7	i	37*	0.98	9	5
